Our source for the growth values is PubChem BioAssay (NCI).

Test systems include RPMI-8226 leukemia; OVCAR-8 ovarian; OVCAR-5 ovarian; SK-OV-3 ovarian; IGROV1 ovarian; OVCAR-3 ovarian; HS 578T breast; NCI/ADR-RES ovarian; T-47D breast; BT-549 breast; MDA-MB-435 melanoma; SW-620 colon; MCF7 breast; HCT-116 colon; HCC-2998 colon; KM12 colon; OVCAR-4 ovarian.
Test in all cases: NCI-60 one-dose screen, 48 h (100 = growth as untreated, 0 = no growth, -100 = all killed)
Holding throughout (conditions): 10 µM unless noted

About 83,000 compounds went through this panel and 20% of them were active in at least one assay; those are over-represented in the sample as a whole.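 48-hour exposure, single concentration, 96-well plates; percent growth endpoint where 0 means no net growth. Active: below 10.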 Values without a mark were called inactive. Activity calls are given as the source filed them.

For the molecule `Cc1cc([N+](=O)[O-])c(C)cc1C(=O)O`, the growth in the assay on RPMI-8226 leukemia is 115%; in the assay on OVCAR-8 ovarian, 103%; in the assay on OVCAR-5 ovarian it was 93.7%; in the assay on SK-OV-3 ovarian, 99.2%; with IGROV1 ovarian, 110%; in the assay with OVCAR-3 ovarian, 106%. For the same molecule, the growth was 107% in the assay on HS 578T breast; 103% with NCI/ADR-RES ovarian; 83.5% in the assay on T-47D breast; 92.5% with BT-549 breast; 102% in the assay with MDA-MB-435 melanoma; 108% with SW-620 colon. Further, the growth with MCF7 breast was 97.6%; in the assay with HCT-116 colon, 102%; in the assay on HCC-2998 colon, 109%; in the assay on KM12 colon, 102%.
As for `CCS(=O)(=O)OCCCl`, the growth with RPMI-8226 leukemia was 120%; in the assay with OVCAR-8 ovarian it was 103%; with OVCAR-5 ovarian, 80.8%; in the assay on OVCAR-4 ovarian it was 100%; with SK-OV-3 ovarian it was 87.4%; in the assay with HS 578T breast, 104%. Further, the growth in the assay on NCI/ADR-RES ovarian is -5.43% (active); in the assay on T-47D breast it was 102%; in the assay with BT-549 breast, 89.6%; with MDA-MB-435 melanoma it was 106%; in the assay on SW-620 colon, 108%; with MCF7 breast it was 102%. Also, the growth is 107% in the assay with HCT-116 colon and 115% in the assay with KM12 colon.
With `CCN(CC)c1ccc(N=Nc2cc(Cl)ccc2Cl)c(NC(=O)CCC(=O)O)c1`, the growth was 97.6% with RPMI-8226 leukemia; 89.2% with OVCAR-8 ovarian; 92.5% with OVCAR-5 ovarian; 97.5% with SK-OV-3 ovarian; 92.2% in the assay on IGROV1 ovarian; 96.8% in the assay with OVCAR-3 ovarian. In addition, the growth is 95.1% with HS 578T breast; 95.5% in the assay on NCI/ADR-RES ovarian; 90.2% with T-47D breast; 120% in the assay on BT-549 breast; 115% with MDA-MB-435 melanoma; 105% with SW-620 colon. Moreover, the growth with MCF7 breast was 93.2%; in the assay on HCT-116 colon, 99.7%; in the assay with HCC-2998 colon, 107%; in the assay with KM12 colon, 101%.
In the case of `COc1ccc(/C=N/NC(=O)c2ccc(S(C)(=O)=O)cc2)cc1OC`, the growth in the assay with RPMI-8226 leukemia was 97.1%; with OVCAR-5 ovarian it was 111%; in the assay with OVCAR-4 ovarian it was 96.2%; in the assay on SK-OV-3 ovarian it was 102%; with IGROV1 ovarian it was 109%; with OVCAR-3 ovarian, 108%. The growth was 102% in the assay on HS 578T breast; 108% in the assay with NCI/ADR-RES ovarian; 109% in the assay on BT-549 breast; 109% in the assay with MDA-MB-435 melanoma; 99.8% in the assay with SW-620 colon; 92.4% in the assay with MCF7 breast. Further, the growth in the assay on HCT-116 colon was 89%; in the assay with HCC-2998 colon it was 98.5%; in the assay with KM12 colon, 95.8%.
As to `Cc1cc(C(C)(C)C)cc(C)c1CC1=NCCN1`, the growth in the assay on RPMI-8226 leukemia was 114%; with OVCAR-8 ovarian, 107%; with OVCAR-4 ovarian, 117%; in the assay with SK-OV-3 ovarian, 124%; in the assay on IGROV1 ovarian, 108%; in the assay on OVCAR-3 ovarian, 112%. Also, the growth with HS 578T breast is 102%; in the assay with NCI/ADR-RES ovarian, 101%; with BT-549 breast, 98.3%; in the assay on MDA-MB-435 melanoma, 100%; with SW-620 colon, 108%; in the assay with MCF7 breast it was 113%. The growth in the assay on HCT-116 colon was 112%; with HCC-2998 colon, 96.4%; in the assay with KM12 colon, 103%.
As to `CNc1ccc(CSc2ccc(Cl)cc2)cc1`, the growth in the assay on RPMI-8226 leukemia was 35.8%; in the assay with OVCAR-5 ovarian, 90.2%; in the assay with OVCAR-4 ovarian, 85.6%; in the assay on SK-OV-3 ovarian it was 107%; in the assay with IGROV1 ovarian it was 81.9%; in the assay with OVCAR-3 ovarian, 109%. Further, the growth with HS 578T breast was 123%; with NCI/ADR-RES ovarian, 97%; in the assay with T-47D breast, 80.3%; with MDA-MB-435 melanoma, 87.3%; in the assay on SW-620 colon, 109%; in the assay with MCF7 breast it was 96.2%. Further, the growth in the assay on HCT-116 colon was 91.3%; in the assay on HCC-2998 colon, 118%; with KM12 colon it was 111%.
Regarding `CCOC(=O)c1c2c(c(C)n1Cc1ccccc1)-c1nc(N)ncc1CC2`, the growth in the assay with RPMI-8226 leukemia is 80%; in the assay with OVCAR-8 ovarian, 104%; in the assay on OVCAR-5 ovarian it was 78.6%; in the assay with SK-OV-3 ovarian, 118%; in the assay with OVCAR-3 ovarian, 125%; in the assay on HS 578T breast, 93.6%. Also, the growth in the assay with NCI/ADR-RES ovarian is 101%; in the assay on T-47D breast, 86.4%; in the assay on BT-549 breast, 162%; in the assay on MDA-MB-435 melanoma it was 136%; in the assay with SW-620 colon, 104%; in the assay with MCF7 breast, 106%. For the same molecule, the values for the growth in the assay on HCT-116 colon, with HCC-2998 colon and in the assay with KM12 colon were 90.7%, 97.4% and 100%, respectively.
Take `COc1cc(/C=C/C(=O)Nc2ccc3c(c2)/C(=C\c2cccn2C)C(=O)N3)cc(OC)c1OC`: the growth is -17.8% (active) in the assay on RPMI-8226 leukemia; 99.5% in the assay with OVCAR-5 ovarian; 50.3% in the assay with OVCAR-4 ovarian; 81.5% with SK-OV-3 ovarian; 60.4% in the assay on IGROV1 ovarian; 41.7% in the assay with OVCAR-3 ovarian. Besides, the growth is 4.35% (active) with HS 578T breast; 84.2% in the assay on NCI/ADR-RES ovarian; 15% with T-47D breast; 46.6% in the assay with BT-549 breast; 59.9% with MDA-MB-435 melanoma; 83.1% with SW-620 colon. In addition, the growth is 1.79% (active) with MCF7 breast, 37.3% with HCT-116 colon and 33.8% with KM12 colon.
In the case of `CCCCOc1ccc(C(C)(C)c2ccc(OCCCC)cc2)cc1`, the growth with RPMI-8226 leukemia was 91%; in the assay on OVCAR-5 ovarian, 109%; with OVCAR-4 ovarian it was 108%; in the assay on SK-OV-3 ovarian, 94.6%; in the assay on IGROV1 ovarian it was 103%; in the assay with OVCAR-3 ovarian it was 106%. Further, the growth was 105% with HS 578T breast; 101% in the assay on NCI/ADR-RES ovarian; 90.2% in the assay on T-47D breast; 106% with BT-549 breast; 117% with MDA-MB-435 melanoma; 112% in the assay on SW-620 colon. Also, the growth with MCF7 breast was 104%; in the assay with HCT-116 colon it was 95.8%; with HCC-2998 colon, 105%; in the assay with KM12 colon, 120%.
Turning to `CO[C@H]1CC(O[C@@H]2/C(C)=C/C[C@@H]3C[C@@H](C[C@]4(CC[C@H](C)[C@@H](C5CCCCC5)O4)O3)OC(=O)[C@@H]3C=C(C)/C(=N/O)[C@H]4OC/C(=C\C=C\[C@@H]2C)[C@]43O)O[C@@H](C)C1O` (some centres not stated), the growth is -28.8% (active) in the assay with RPMI-8226 leukemia; -83% (active) in the assay on OVCAR-5 ovarian; -88.5% (active) in the assay with OVCAR-4 ovarian; -98.4% (active) in the assay on SK-OV-3 ovarian; -47.4% (active) with IGROV1 ovarian; -98.3% (active) in the assay with OVCAR-3 ovarian. Further, the growth is -43.7% (active) in the assay on HS 578T breast; -76.3% (active) in the assay on NCI/ADR-RES ovarian; -78.1% (active) in the assay with T-47D breast; -88.3% (active) in the assay with BT-549 breast; -86.1% (active) in the assay with MDA-MB-435 melanoma; -73.2% (active) with SW-620 colon. The growth with HCT-116 colon is -95.6% (active); in the assay with HCC-2998 colon it was -78.1% (active); with KM12 colon it was -88.8% (active).
